Hits are enriched below; roughly 3.2% of the tested compounds scored in any of these assays.
TROY signal inh – inhibitors of TROY-dependent NF-kB signaling; Q293 LMP1-TROYcd NF-kB luciferase reporter, 4 h; inhibition, % at 10 µM; hit rate 0.98% among 360,000; AID 1347056;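 active means compounds whose plate-normalised and pattern-corrected inhibition of the luciferase reporter signal at the single screening dose is 50% or more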
EBV LMP1 NFkB – Epstein-Barr LMP1 NF-kappaB reporter inhibition | LMP1-induced NF-kappaB luciferase reporter cells, luminescence | hit rate 0.69% among 350,000 | AID 504558 | inhibition, % at 12.5 µM; in the data active means inhibition above about 41%; inconclusive means no clear call, values can overlap the other calls
LGR2 inh – inhibitors of bursicon-induced Drosophila LGR2 receptor cAMP signaling; hit rate 0.35% among 380,000; inhibition, % at 9.99 µM; HEK293 LGR2, CRE-luciferase, bursicon-stimulated, 4 h;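 active means drop in luminescence signal, shown as inhibition above about 50% in the replicate tests, limit read from the data, passing the limit was not always enough; inconclusive means probably only some replicates passing the limit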;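 further: agonist challenge used bursicon conditioned medium at about half maximal strength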
TWEAK Fn14 block – inhibitors of TWEAK-Fn14 interaction signaling. TWEAK-stimulated Fn14 reporter cells, luciferase luminescence, 8 h. inhibition, % at 10 µM. hit rate 2% among 360,000. AID 1159606; in the data active means inhibition above about 50%
EWS-Fli block – EWS/Fli transcriptional activity inhibition; inhibition, % at 12.6 µM; AID 651661; A673 NR0B1-luciferase reporter, viability-normalised; hit rate 0.67% among 350,000;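 active means mean inhibition of at least 50% after viability correction, with every replicate also passing that limit; inconclusive means mean reaches 50% but only one of two replicates passes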;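 further: firefly luciferase signal divided by Alamar Blue viability fluorescence both relative to DMSO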
PAX8 inh HTS – PAX8 transcriptional activity inhibition | RMG-I TPO-luciferase reporter, SteadyGlo, 24 h | inhibition, % at 12.6 µM | hit rate 1.2% among 360,000;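 active means mean replicate inhibition at least 60% with every replicate also reaching 60%; inconclusive means only one of the two criteria is met; inactive means mean below 60% and not all replicates reaching 60%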;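 further: luciferase light reporting Pax8 driven TPO promoter activity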
Numbers stand for hits; - = inactive; ? = inconclusive; . = no result given; ! = a repeat was not active.

SMILES	TROY signal inh	EBV LMP1 NFkB	LGR2 inh	TWEAK Fn14 block	EWS-Fli block	PAX8 inh HTS
O=C1NC2(NN1c1ccccc1)C1CC3CC(C1)CC2C3 (configuration not stated)	.	-	-	88	.	.
CC1CCc2c(sc(NC(=O)Cn3cnc([N+](=O)[O-])n3)c2C(N)=O)C1 (configuration not stated)	-	-	-	-	-	-
Cc1noc(C)c1S(=O)(=O)Nc1ccc2c(c1)C(=O)N([C@@H](C)CO)C[C@@H](C)[C@@H](CN(C)Cc1ccc(Cl)c(Cl)c1)OCCCC[C@@H](C)O2	.	.	-	.	-	64.9
COc1cc(CNc2ccc3c(c2)OCCO3)ccc1OCC(N)=O	-	-	-	-	-	-
COc1ccc(-c2nn(-c3ccccc3)cc2/C=N/N2C(=O)CSC2=S)cc1	-	-	.	61.6	.	.
CCN1C(=O)[C@H]2[C@@H](c3ccc(-c4ccc(Cl)c(Cl)c4)cc3)N3CCCC[C@@]3(C(=O)OC)[C@H]2C1=O	-	-	-	-	-	-
CCCn1c(=O)c(C(=O)Nc2ncccc2O)c(O)c2ccccc21	-	-	-	87.0	-	-
COc1ccc(CN(C)C[C@@H]2OCCCC[C@H](C)Oc3ccc(NC(=O)Nc4cccc5ccccc45)cc3C(=O)N([C@H](C)CO)C[C@@H]2C)cc1	.	.	-	.	-	-
CC(C)NC(=O)N(C)C[C@@H]1Oc2ccc(NC(=O)Nc3ccc4c(c3)OCO4)cc2CC(=O)N([C@@H](C)CO)C[C@@H]1C	.	.	-	.	-	.
Clc1ccccc1OCCn1nnc2ccccc21	-	-	-	95	-	-
C/C=C/c1ccc2c(c1)[C@H]1[C@H](CCN1S(=O)(=O)c1ccc(C)cc1)[C@H](CO)N2	.	.	-	.	-	-
O=C(O)c1cnc(-c2ccccc2)nc1Sc1ccc(Cl)cc1Cl	61	-	.	-	.	.
C[C@H](O)C#Cc1ccc2c(c1)O[C@H](CN(C)Cc1ccc(-c3ccccc3)cc1)[C@H](C)CN([C@H](C)CO)S2(=O)=O	.	.	-	.	-	-
CC(=O)N1CC(=O)N2[C@H](CO)[C@@H](c3ccc(C#CC(C)C)cc3)[C@H]2C1	.	.	-	.	-	-
C=C1C(=O)O[C@H]2C[C@]3(C)C([C@@H](OC(=O)/C(C)=C/C)[C@H]12)[C@](C)(O)CC[C@H]3O (some centres not stated)	-	-	-	-	-	-
CCOc1ccc2nc(Cl)c(C3CC(c4ccco4)=NN3S(C)(=O)=O)cc2c1 (configuration not stated)	57	-	-	-	-	-
O=C(CN(c1ccccc1F)S(=O)(=O)c1ccccc1)Nc1ccc2c(c1)OCCO2	-	-	-	75	.	-
COCCNC(=O)C[C@@H]1C[C@@H]2c3cc(NC(=O)c4cccnc4)ccc3O[C@@H]2[C@@H](CO)O1	.	.	-	.	-	-
O=[N+]([O-])/C=C/c1c(OCc2ccccc2)ccc2ccccc12	-	-	.	-	.	.
COc1ccc(CN(C)C[C@@H]2OCCCC[C@@H](C)Oc3ccc(NC(=O)Nc4cccc5ccccc45)cc3C(=O)N([C@@H](C)CO)C[C@@H]2C)cc1	.	.	-	.	-	-
Cc1nc2c(-c3ccccc3)c(C)[nH]n2c(=O)c1Cc1ccccc1	-	-	-	-	-	-
CCn1cc(/C=C(\NC(=O)c2ccccc2F)C(=O)NCCCN2CCOCC2)c2ccccc21	-	-	-	68	.	-
O=C(C1CCCCC1)N1C[C@H]2[C@@H](c3ccccc31)[C@@H](CO)N2C(=O)c1ccccc1F	.	.	-	.	-	-
Cc1ccc(S(=O)(=O)c2nc(Nc3ccccc3)sc2Cl)cc1	54	-	-	-	-	-
Cc1[nH]c2ccccc2c1C(=O)CSc1nc2cc(S(=O)(=O)N3CCCCC3)ccc2o1	-	-	.	55	.	-
SMILES	TROY signal inh	EBV LMP1 NFkB	LGR2 inh	TWEAK Fn14 block	EWS-Fli block	PAX8 inh HTS
N#Cc1ccc(NC(=O)COC(=O)C2CCC2)cc1	-	-	-	-	-	113
CCN(C(=O)COC(=O)/C=C/c1nc2ccccc2s1)c1c(N)n(Cc2ccccc2)c(=O)[nH]c1=O	-	-	-	-	-	-
Cc1ccc(S(=O)(=O)Nc2ccc3c(c2)C(=O)N([C@H](C)CO)C[C@@H](C)[C@@H](CN(C)C)OCCCC[C@H](C)O3)cc1	.	.	-	.	-	-
Fc1ccccc1Cn1nnc(-c2ccc3c(c2)OCO3)n1	53	-	.	-	.	-
C[C@@H]1CN([C@H](C)CO)C(=O)c2cc(NS(=O)(=O)c3ccccc3)ccc2O[C@@H]1CN(C)Cc1ccc2c(c1)OCO2	.	.	-	.	-	-
O=C(C[C@H]1CC[C@@H]2[C@H](COC[C@H](O)CN2S(=O)(=O)c2ccc(F)cc2)O1)NCc1ccc(Cl)c(Cl)c1	.	.	-	.	-	-
COc1ccc(/C=C2\N=C(C)OC2=O)cc1[N+](=O)[O-]	-	46	-	-	-	-
CSc1nc2nccc(-c3ccc(Cl)cc3)n2n1	-	-	-	-	.	.
Cc1cc(NC(=O)c2cccc(COc3ccc(Br)cc3)c2)no1	-	43	-	-	86	-
CC(C)c1onc(C(=O)N2CCN(c3ccc(F)cc3)CC2)c1[N+](=O)[O-]	-	-	.	-	.	.
CCC(=O)N1CC2(C1)[C@H](c1ccccc1)[C@H](CO)N2Cc1cc(F)ccc1F	.	.	-	.	-	.
N#Cc1nc(Nc2cc(F)cc(F)c2)c2ncn(CC(F)F)c2n1	-	-	-	-	-	-
O=C(N/N=C/c1c(O)ccc2ccccc12)c1ccc(CO)nc1	-	-	.	-	-	71
Cc1ccc(S(=O)(=O)N(C)C[C@H]2Oc3ccc(NS(=O)(=O)c4ccc(F)cc4)cc3CC(=O)N([C@H](C)CO)C[C@H]2C)cc1	.	.	-	.	-	104
CCCN1[C@@H]2Cn3c(ccc(C4=CCCCC4)c3=O)[C@H]1[C@@H](C(=O)NCC(F)(F)F)[C@@H]2CO	.	.	-	.	-	-
CN(C)CCOc1ccc(-c2c(-c3ccsc3)sc3ccccc23)cc1	-	-	.	-	-	-
COc1ccc(/C(C)=N/NC(=O)c2cccc(S(=O)(=O)N3CCCC3)c2)c(O)c1	-	-	-	-	-	66
N#Cc1cccc(-c2ccc(C3[C@@H]4CN(S(=O)(=O)c5ccccc5)C[C@H]3N4)cc2)c1 (some centres not stated)	.	.	-	.	-	-
Cc1nc2ccc(NC(=O)c3cc(S(=O)(=O)N(C)c4ccccc4)ccc3Cl)cc2s1	-	-	-	-	.	.
COc1ccc(-c2cn3cc(C)ccc3n2)cc1F	61.1	-	90.2	76.5	-	-
C[C@H](CO)N1C[C@H](C)[C@H](CN(C)Cc2ccc(C(F)(F)F)cc2)Oc2ccc(NS(=O)(=O)c3ccc(Cl)cc3)cc2CC1=O	.	.	-	.	59	-
O=C(Nc1ccc(-c2csc(Nc3ccccc3)n2)cc1)c1cc([N+](=O)[O-])cc(C(F)(F)F)c1	-	-	-	66	-	-
C[C@H]1CCCCO[C@@H](CN(C)Cc2ccncc2)[C@@H](C)CN([C@@H](C)CO)C(=O)c2cc(NS(=O)(=O)c3ccc(F)cc3)ccc2O1	.	.	-	.	-	-
Cc1ccc(C2(c3ccccc3)NC(=O)N(CC(=O)NCc3ccccc3)C2=O)cc1C (configuration not stated)	-	70	-	-	-	-

High-throughput results (PubChem BioAssay)
